According to PubChem BioAssay AID1445 (SRMLSC, 2008):
In all, about 220,000 compounds went through this assay and about 910 (0.41%) were called active.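 How the source made its calls: active means primary inhibition above the hit cutoff, then over 50% inhibition at one or more dose response concentrations (cut at about 23% in these data, passing the limit was not always enough); inconclusive means conflicting primary data, or primary hits not chosen for dose response; inactive means low primary inhibition, or under 50% at every dose.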 The full list was thinned out, with actives kept by preference. Entries with a potency or affinity are not part of this list.

target: Aminopeptidase N (Plasmodium falciparum (isolate 3D7)) (UniProt O96935); assay: P. falciparum M1AAP inhibitors, biochemical, fluorogenic H-Leu-NHMec substrate, 1536-well (AID 1445); conditions: recombinant M1AAP, H-Leu-NHMec fluorogenic kinetic assay; at 30 µM, active compounds read high unless noted;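 further: plate controls were DMSO full reaction for no effect and no enzyme background for full effect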
Sequence (O96935 whole entry, looked up): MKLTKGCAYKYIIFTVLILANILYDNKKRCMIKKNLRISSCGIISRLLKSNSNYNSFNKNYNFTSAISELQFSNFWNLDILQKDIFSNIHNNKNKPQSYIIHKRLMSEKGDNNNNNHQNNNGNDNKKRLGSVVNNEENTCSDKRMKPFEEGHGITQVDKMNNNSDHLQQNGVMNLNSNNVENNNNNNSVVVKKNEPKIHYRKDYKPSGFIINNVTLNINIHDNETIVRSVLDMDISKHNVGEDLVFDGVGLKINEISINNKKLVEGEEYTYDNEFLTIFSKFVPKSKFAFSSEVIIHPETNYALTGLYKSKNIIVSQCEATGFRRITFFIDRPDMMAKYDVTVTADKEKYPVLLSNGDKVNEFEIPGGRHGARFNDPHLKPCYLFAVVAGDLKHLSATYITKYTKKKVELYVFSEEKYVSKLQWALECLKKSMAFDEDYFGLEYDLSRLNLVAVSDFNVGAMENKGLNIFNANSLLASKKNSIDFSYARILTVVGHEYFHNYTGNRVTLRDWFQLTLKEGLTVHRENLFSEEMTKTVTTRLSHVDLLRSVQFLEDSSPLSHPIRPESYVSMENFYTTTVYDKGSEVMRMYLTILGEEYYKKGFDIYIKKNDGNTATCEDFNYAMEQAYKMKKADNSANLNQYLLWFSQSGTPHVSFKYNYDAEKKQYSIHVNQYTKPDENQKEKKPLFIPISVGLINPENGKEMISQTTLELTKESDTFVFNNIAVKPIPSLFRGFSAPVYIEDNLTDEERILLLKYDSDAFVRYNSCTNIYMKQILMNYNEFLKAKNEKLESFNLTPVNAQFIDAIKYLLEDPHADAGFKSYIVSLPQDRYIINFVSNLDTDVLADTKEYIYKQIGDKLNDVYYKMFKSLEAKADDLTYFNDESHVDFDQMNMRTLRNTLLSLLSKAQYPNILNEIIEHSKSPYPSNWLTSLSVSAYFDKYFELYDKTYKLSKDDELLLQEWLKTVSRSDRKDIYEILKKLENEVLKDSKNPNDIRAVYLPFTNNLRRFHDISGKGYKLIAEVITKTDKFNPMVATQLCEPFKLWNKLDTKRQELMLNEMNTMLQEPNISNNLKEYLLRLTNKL

Row | Compound | inhibition
1 | CC1=C(C(=O)c2ccccc2)C(c2ccc(OC(F)F)cc2)NC(=S)N1 (stereo unspecified) | 3.11% (inactive)
2 | Cc1ccc(S(=O)(=O)N2C(=O)/C(=C3\SC(=S)NC3=O)c3ccccc32)cc1 | 16.8% (inactive)
3 | O=C(Nn1c(C2CC2)nc2ccccc2c1=O)c1ccco1 | 81.6% (active)
4 | O=C(N/N=C/c1ccco1)c1cccc(N2CCCC2=O)c1 | 2.43% (inactive)
5 | O=C(Nc1nc(-c2cc3ccccc3oc2=O)cs1)c1ccco1 | 13.4% (inactive)
6 | COc1ccc(C(=O)N2CCCC(CCC(=O)NCc3ccc(F)c(F)c3)C2)cc1F (stereo unspecified) | 3.11% (inactive)
7 | COc1ccc(C2c3c(noc3C)CC(C)(O)C2C(C)=O)cc1 (stereo unspecified) | 0.23% (inactive)
8 | Nc1nonc1-c1nc2ccccc2n1CC(=O)Nc1ccccc1 | 2.57% (inactive)
9 | COCCCNC(=O)c1cccc(OC)c1OC | 3.12% (inactive)
10 | NS(=O)(=O)c1ccc(CCNC(=O)CSc2nc3ccsc3c(=O)n2CC(=O)O)cc1 | 2.18% (inactive)
11 | CCN(CC)c1ccc(/C=C2/C(=O)ON=C2C)cc1 | 15.8% (inactive)
12 | CCCCNC(=O)Cn1c(=O)oc2cc(S(=O)(=O)N3CC(C)CC(C)C3)ccc21 (stereo unspecified) | 2.08% (inactive)
13 | CC(C)c1ccccc1NC(=O)CNCCc1ccc(C(F)(F)F)cc1 | 4.1% (inactive)
14 | O=c1cc(C23CC4CC(CC(C4)C2)C3)[nH][nH]1 | -6.62% (inactive)
15 | COc1ccc(NS(=O)(=O)c2cccs2)c(OC)c1 | 5.44% (inactive)
16 | COc1ccc(-c2nnn(CC(=O)N(CC(=O)NCCC(C)C)Cc3cccs3)n2)cc1OC | 13.8% (inactive)
17 | Cc1ccc(NC(=O)c2cc(C(C)(C)C)nn2Cc2ccccc2)cc1 | 5.05% (inactive)
18 | N=c1c2c3c(sc2nc2n1CCC2)CCCC3 | 7.32% (inactive)
19 | Cc1ccc(C(=O)/C=C2/NC(=O)CS2)cc1 | 17.7% (inactive)
20 | O=C(NCCCc1ccccc1)C1CC(=O)N(c2ccc3c(c2)OCCO3)C1 (stereo unspecified) | 2.32% (inactive)
21 | Cc1nnc(SCC(=O)Nc2sc3c(c2C(N)=O)CCCC3)[nH]c1=O | 11.5% (inactive)
22 | CCN1CCN(C(c2cc3cc4c(cc3[nH]c2=O)OCO4)c2nnnn2C(C)(C)CC)CC1 (stereo unspecified) | 12.6% (inactive)
23 | CC(C)Oc1ccc2ccccc2c1C=O | 23.8% (active)

Row | Compound | inhibition
24 | O=C(CSc1nc2ccccc2nc1SCC(=O)N1CCCCC1)N1CCCCC1 | 42.7% (active)
25 | Cc1ccc(N2NC(=O)/C(=C/c3ccc(-c4ccc(Cl)c(C(=O)O)c4)o3)C2=O)cc1 | 5.62% (inactive)
26 | O=C(O)CSc1cc(NS(=O)(=O)c2cccc([N+](=O)[O-])c2)c2ccccc2c1O | 19.8% (inactive)
27 | O=C(Nc1ccccc1N1CCOCC1)c1cccnc1 | -1.63% (inactive)
28 | O=C1NC(=S)N/C1=C/c1cccc([N+](=O)[O-])c1 | 1.79% (inactive)
29 | Cc1cc(NC(=O)Cn2c(=O)n(Cc3ccccc3)c(=O)c3ccccc32)no1 | 23.7% (active)
30 | CC(C)CC1=NN2C(=N)/C(=C\c3coc4ccccc4c3=O)C(=O)N=C2S1 | 58% (inactive)
31 | O=C(C=C1CCN(c2ncc(C(F)(F)F)cc2Cl)CC1)NNC(=O)Nc1ccc(Cl)cc1 | 1.48% (inactive)
32 | C=C1C(C(=O)Nc2cccc(OC)c2)C1C(=O)Nc1cccc(OC)c1 (stereo unspecified) | 4.96% (inactive)
33 | CC12CC(NC(=O)N1Cc1ccccc1)c1ccccc1O2 (stereo unspecified) | 25.3% (active)
34 | Cc1cccn2c(=O)c3cc(C(=O)NCc4cccnc4)c(=N)n(C(C)C)c3nc12 | 0.19% (inactive)
35 | COc1ccc(N2CCN(Cc3cc(=O)oc4cc(-c5ccccc5)c(O)cc34)CC2)cc1 | -0.12% (inactive)
36 | CC(=O)Nc1c(S(=O)(=O)c2ccccc2)c2nc3ccccc3nc2n1Cc1ccccc1 | 22.9% (inactive)
37 | COCCCNC(=O)Cn1nnc(-c2ccc(NC(=O)c3ccccc3F)cc2)n1 | 0.6% (inactive)
38 | CCCc1nnc(NC(=O)CN2CCN(C)CC2)s1 | 5.59% (inactive)
39 | CCN(CC)C(=O)C1CCCN(Cc2ccc(OC)c(C)c2)C1 (stereo unspecified) | -5.17% (inactive)
40 | O=C(O)CN1C(=O)/C(=C\c2cn(CC(=O)N3CCOCC3)c3ccccc23)SC1=S | 21.1% (inactive)
41 | COC(=O)C1=C(C)N(C)C(=S)NC1c1ccc(OC)cc1OC (stereo unspecified) | 3.74% (inactive)
42 | CCc1cc(=O)oc2cc(C)c(CN3CCCCC3)c(O)c12 | 13.8% (inactive)
43 | CC(C)CN(Cc1c(O)ccc2c3c(c(=O)oc12)CCC3)CC(C)C | 34.7% (inactive)
44 | CN1CCc2c(OCc3ccc(F)cc3)cccc2C1=O | 3.15% (inactive)
45 | CCCOc1nc2c(c(=O)n(C)c(=O)n2C)n1CCC | 24.2% (active)
46 | N#Cc1cn(CC(=O)N2CCCc3ccccc32)c2ccccc12 | 9.27% (inactive)

Row | Compound | inhibition
47 | O=C(/C=C/c1ccc(S(=O)(=O)N2CCOCC2)cc1)NCc1ccc(Cl)cc1 | -0.73% (inactive)
48 | O=C(CC(C(=O)O)c1ccccc1)c1cccs1 (stereo unspecified) | 3.01% (inactive)
49 | O=C(CSc1ncnc2scc(-c3ccccc3)c12)Nc1ccc(C(=O)O)cc1 | 7.21% (inactive)
50 | CN(CC(=O)N1CCCCCC1)S(=O)(=O)c1ccc(Br)s1 | 8.78% (inactive)
51 | CC(=O)NN1C(=O)/C(=C\c2ccccc2)SC1=S | 12.8% (inactive)
52 | O=C(N1CCOCC1)C1(c2ccc(Cl)cc2)CCCC1 | -5.21% (inactive)
53 | Cc1ccccc1CS(=O)(=O)c1cn(CC(=O)N2CCC(C)CC2)c2ccccc12 | 9.75% (inactive)
54 | O=C(NNC(=O)c1ccccc1Br)c1ccc(Cl)cc1 | -5.75% (inactive)
55 | CCOC(=O)Cn1nc(C)c(NC(=O)COc2ccccc2[N+](=O)[O-])c1C | 0.47% (inactive)
56 | COc1ccc(Br)cc1/C=N/NC(=O)c1cc(Br)ccc1O | 9.13% (inactive)
57 | CCn1c(O)c(/C=N/N=C2CCCCC2)c2cc(C3=NNC(=O)CC3)ccc21 | 4.81% (inactive)
58 | O=C(Cc1ccc(S(=O)(=O)N2CCOCC2)s1)NCC1CCCCC1 | 3.48% (inactive)
59 | CN(C)c1oc(-c2ccccc2)nc1C#N | 11% (inactive)
60 | S=C(NC1CC1)N1CCN(c2ccc(Cl)cc2)CC1 | -2.34% (inactive)
61 | C/C(Cn1cnc([N+](=O)[O-])n1)=N\NC(=O)c1ccccc1 | 15.8% (inactive)
62 | CC(C)NC(=O)c1sc2nc(-c3cccs3)cc(-c3cccs3)c2c1N | 24.2% (active)
63 | N#Cc1c(N)sc(=S)c2c1CCCC2 | 9.2% (inactive)
64 | Cc1ccc(CN2CCN(C3CSCCSC3)CC2CCO)cc1 (stereo unspecified) | -1.96% (inactive)
65 | O=C(O)CCCC(=O)NNc1ncnc2ccccc12 | 13.7% (inactive)
66 | Cc1ccc([N+](=O)[O-])cc1/C=N/Nc1nnnn1-c1ccccc1 | -4.44% (inactive)
67 | Cc1occc1C(=O)N/N=C/c1ccccn1 | 3.01% (inactive)
68 | CSCCC(C(=O)Nc1ccc2c(c1)OCO2)N1C(=O)c2ccccc2C1=O (stereo unspecified) | 4.81% (inactive)
69 | CCOc1ccccc1C1C(C(=O)OC)=C(N)OC2=C1C(=O)CCC2 (stereo unspecified) | 3.31% (inactive)

Row | Compound | inhibition
70 | O=C(CCc1ccc(S(=O)(=O)NCc2ccccc2)cc1)NCc1cccnc1 | 6.09% (inactive)
71 | Cc1c(/C=N/NC(=O)c2cc(C(C)(C)C)[nH]n2)c2ccccc2n1C | 4.3% (inactive)
72 | CCC(CC)C(=O)NN(C(=O)c1ccncc1)C1CC(=O)N(c2ccccc2)C1=O (stereo unspecified) | 0.84% (inactive)
73 | C[N+]1(CC(=O)OC2CCCCCCCCCCC2)CCCC1 | 32.9% (inactive)
74 | CCCCNC(=O)CSc1nc2ccsc2c(=O)n1CCCC(=O)NCCc1ccc(S(N)(=O)=O)cc1 | 4.74% (inactive)
75 | CCN1CCN(Cc2oc(CO)cc(=O)c2O)CC1 | 0.53% (inactive)
76 | CCN(CC)CC(C)(C)NS(=O)(=O)c1ccc(Cl)cc1 | -1.17% (inactive)
77 | O=C(/C=C/c1ccc(-c2ccccc2)o1)c1ccccc1 | 4.34% (inactive)
78 | CCc1cccc(C)c1NC(=O)COC(=O)c1ccc2c(c1)S(=O)(=O)c1ccccc1C2=O | 1.58% (inactive)
79 | CCN(CC)c1ccc(/C=C2/C(=O)N(c3ccc([N+](=O)[O-])cc3)N=C2N2CCOCC2)cc1 | -6.76% (inactive)
80 | CC(C(=O)c1c[nH]c(C(=O)N=CN(C)C)c1)c1ncc(C(F)(F)F)cc1Cl (stereo unspecified) | 0.78% (inactive)
81 | Cc1nc(N)nc(Cl)c1Cc1ccc(Cl)cc1 | 0.71% (inactive)
82 | Cc1cccc(NC(=O)C(NS(=O)(=O)c2ccc3c(c2)CCC(=O)N3)c2ccccc2)n1 (stereo unspecified) | 2.64% (inactive)
83 | O=C1OCC2=C1C(c1ccccc1)CC(=O)N2c1ccccc1 (stereo unspecified) | 5.38% (inactive)
84 | O=C1CC(N(Cc2ccc3c(c2)OCO3)C(=O)Nc2ccc(F)cc2)C(=O)N1c1ccccc1 (stereo unspecified) | 20.8% (inactive)
85 | NC(=O)c1nnsc1Sc1c(C(N)=O)nnn1-c1cccc(N)c1 | 4.16% (inactive)
86 | O=C(CSc1nnc(-c2ccncc2)n1C1CCCCC1)Nc1ccccc1 | 0.45% (inactive)
87 | CP(C)(=O)CCP(=O)(c1ccccc1)c1ccccc1 | 2.48% (inactive)
88 | O=C(Nc1ccc2nc(-c3ccccn3)[nH]c2c1)C1CCCCC1 | -0.77% (inactive)
89 | Cc1c(N=Cc2nc3ccccc3n2C)c(=O)n(-c2ccccc2)n1C | 27.3% (active)
90 | O=C(N/N=C/c1ccccc1C(=O)O)c1ccccc1Br | -4.66% (inactive)
91 | O=C(O)c1c2c(nc3ccc(S(=O)(=O)N4CCC(C(=O)NC5CCCCCC5)CC4)cc13)CCCC2 | 23.1% (inactive)
